Inconclusive results are not listed. More than one record can exist for a structure, and the calls need not agree. Calls of active or inactive are those of the source. Unless noted, the call rests on the fitted dose curve.
What was measured:
Aromatase (Homo sapiens) = Aromatase (Homo sapiens) (UniProt P11511); test: qHTS assay to identify aromatase inhibitors (AID 743083; active means well fitted curve in the direction sought with a large enough effect in the repeat runs; an effect the other way counts as inactive or inconclusive; further: nearly all actives have a fitted effect of over 55% in size; further: potency means the concentration at half of the fitted maximal effect)
[1] = target: Aryl hydrocarbon receptor (Homo sapiens) (UniProt P35869); test: qHTS assay to identify small molecule that activate the aryl hydrocarbon receptor (AhR) signaling pathway (AID 743085; active means well fitted curve in the direction sought with a large enough effect in the repeat runs; an effect the other way counts as inactive or inconclusive; further: nearly all actives have a fitted effect of over 15% in size; further: potency means the concentration at half of the fitted maximal effect;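 on activation: HG2L7.5c1 human HepG2 liver cells with stably integrated DRE-driven firefly reporter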)
Method in brief: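 A multiplexed format paired cell viability (CellTiter-Fluor fluorescence) with AhR-dependent luciferase output (ONE-Glo luminescence) in the same wells of HepG2 DRE-luc cells after 24 h compound exposure at 37C.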

[2] = qHTS assay to identify small molecule antagonists of the retinoic acid receptor (RAR) signaling pathway (AID 1159552; active means well fitted curve in the direction sought with a large enough effect in the repeat runs; an effect the other way counts as inactive or inconclusive; further: nearly all actives have a fitted effect of over 50% in size; further: potency means the concentration at half of the fitted maximal effect)
Method in brief: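 Antagonism of retinol-induced RARE reporter activity was measured in C3RL4 cells. Exposure to compounds and 1 uM final retinol lasted 6 hr at 37 C, with luminescence as endpoint.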

[3] = Caspase-3/7 induction in HepG2 cells by small molecules, qHTS assay (AID 1346978; active means well fitted curve in the direction sought with a large enough effect in the repeat runs; an effect the other way counts as inactive or inconclusive; further: nearly all actives have a fitted effect of over 15% in size; further: potency means the concentration at half of the fitted maximal effect)
Method in brief: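 Wild-type HepG2 cells (2,000/well) were settled 5 h at 37 C, 5% CO2, then exposed to compounds in DMSO for 17 h. Caspase-3/7 activity was read by luminescence 30 min after adding Caspase-Glo 3/7 reagent at room temperature.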

[4] = target: Acetylcholinesterase (Homo sapiens) (UniProt P22303); test: Acetylcholinesterase (AChE) small molecule antagonists: colormetric cell-based qHTS assay (AID 1347395); further: nearly all actives have a fitted effect of over 30% in size
Method in brief: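 Homogeneous whole-cell format. SH-SY5Y cells seeded overnight, dosed with compound (30 min, 37 C, 5% CO2), then given DTNB/acetylthiocholine cocktail for 90 min at 37 C; colorimetric signal.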

[5] = target: Acetylcholinesterase (Homo sapiens) (UniProt P22303); test: Acetylcholinesterase (AChE) small molecule antagonists: enzyme-based qHTS assay (AID 1347397); conditions: Potency: AChE enzyme activity inhibition; outcome: AChE enzyme activity inhibition; further: nearly all actives have a fitted effect of over 55% in size
Method in brief: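 Compound or DMSO vehicle was pin-transferred onto recombinant human AChE (50 mU/mL as dispensed) and left 30 min at room temperature. Acetylthiocholine with DTNB then started the reaction, read colorimetrically 10 min later.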

[6] = target: Acetylcholinesterase (Homo sapiens) (UniProt P22303); test: Acetylcholinesterase (AChE) small molecule antagonists: fluorescence cell-based qHTS assay (AID 1347398); conditions: Potency: AChE activity; outcome: AChE activity; further: nearly all actives have a fitted effect of over 50% in size; further: potency means the concentration at half of the fitted maximal effect
Method in brief: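 Using neuroblastoma SH-SY5Y cells as the enzyme source, test chemicals are preincubated 30 min at 37 C; AChE-driven acetylthiocholine cleavage is then quantified by thiocholine-dependent Thiolite Green fluorescence after 40 min at room temperature.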

[7] = target: Acetylcholinesterase (Homo sapiens) (UniProt P22303); test: Acetylcholinesterase (AChE) small molecule antagonists: enzyme-based qHTS assay with human liver microsomes (AID 1347399); conditions: Potency: qHTS inhibition; outcome: qHTS inhibition; further: nearly all actives have a fitted effect of over 60% in size
Method in brief: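 Recombinant human AChE (50 mU/mL in the enzyme mix) and human liver microsomes (0.25 mg/mL final) were preincubated with compound and NADPH (0.25 mg/mL final) for 30 min at 37 C. Acetylthiocholine/DTNB was then added; thiocholine was read colorimetrically after 10 min at room temperature.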

[8] = qHTS assay to identify small molecule agonists of the estrogen related receptor signaling pathway with the pleiotropic PPARgamma coactivator (PGC) from Tox21 10K library (AID 1224842; active means well fitted curve in the direction sought with a large enough effect in the repeat runs; an effect the other way counts as inactive or inconclusive; further: nearly all actives have a fitted effect of over 15% in size)
Method in brief: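 PGC/ERR reporter cells (NTP line) were seeded 2,000 per well, rested 6 h at 37 C/5% CO2, then pin-dosed with compounds in DMSO for 18 h at 37 C; luciferase read by One-Glo luminescence after 30 min at room temperature.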

[9] = qHTS assay to identify small molecule agonists of the estrogen related receptor (ERR) signaling pathway from Tox21 library (AID 1224849); conditions: ERR reporter cell line, ONE-Glo luciferase, 18 h; at 92.4 µM (top of the series) unless noted; further: nearly all actives have a fitted effect of over 15% in size
Method in brief: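 Luminescence readout (ONE-Glo, 30 min RT) after 18 h compound exposure at 37 C of NTP-supplied ERR reporter cells; cells were plated 6 h before compound addition by pin tool.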

[10] = A CellTox Green Cytotoxicity Assay to monitor cytotoxicity in HepG2 cells - 0 hour (AID 1224882; active means well fitted curve in the direction sought with a large enough effect in the repeat runs; an effect the other way counts as inactive or inconclusive; further: nearly all actives have a fitted effect of over 35% in size)
Method in brief: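 HepG2, 600 cells/well premixed w/ CellTox Green; 5 h settle, 37 C/5% CO2; pintool cpd add (DMSO); 37 C, 40 h; fluorescence read at 0, 8, 16, 24, 32, 40 h.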

[11] = qHTS assay to identify small molecule HDAC inhibitors (AID 1259364; active means well fitted curve in the direction sought with a large enough effect in the repeat runs; an effect the other way counts as inactive or inconclusive;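 further: wild-type HCT-116 cells with endogenous class I/II HDAC activity; top concentration of the series differs between compounds; nearly all actives have a fitted effect of over 45% in size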)
Method in brief: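 HCT-116 (wild type), 1,500 cells/well, overnight; compound 2 hr 37C 5% CO2; HDAC-Glo I/II reagent 30 min RT; luminescence readout.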

[12] = qHTS assay to identify small molecule agonists of the sonic hedgehog signaling (Shh) pathway (AID 1259368)
Method in brief: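 Read-out: firefly luciferase luminescence from a Gli1 response element reporter stably integrated in NIH/3T3-derived 3T3Gli1-Luc cells, measured 30 min at room temperature after reagent addition. Compound exposure lasted 24 hr at 37 C, 5% CO2.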

[13] = Caspase-3/7 induction in CHO-K1 cells by small molecules, qHTS assay (AID 1346980; active means well fitted curve in the direction sought with a large enough effect in the repeat runs; an effect the other way counts as inactive or inconclusive; further: nearly all actives have a fitted effect of over 15% in size)
Method in brief: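 Wild-type cells were seeded at 1,500 per well and settled 5 hr at 37 C, 5% CO2, then exposed to DMSO-dissolved compounds for 17 hr. Caspase-Glo 3/7 reagent was added, and luminescence was read after 30min at room temperature.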

[14] = qHTS assay to identify small molecule agonists of H2AX (AID 1224845; active means well fitted activation curve with a large enough effect in the signal ratio in the repeat runs, not every such curve was filed as active; the % refers to the signal ratio; further: potency means the concentration at half of the fitted maximal effect)
Method in brief: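 Wild-type CHO-K1 cells plated overnight, then exposed 3 hr at 37C to compounds at 15 concentrations (0.76% DMSO). Lysed, then HTRF anti-pH2AX(S139)-cryptate/anti-H2AX-d2 detection after 24 hr at room temperature; emissions 665 and 620 nm.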
On the % scale 0 is the no-effect control and ±100 the full control effect.

Acetylcholinesterase (Homo sapiens), sequence (P22303 whole entry, looked up): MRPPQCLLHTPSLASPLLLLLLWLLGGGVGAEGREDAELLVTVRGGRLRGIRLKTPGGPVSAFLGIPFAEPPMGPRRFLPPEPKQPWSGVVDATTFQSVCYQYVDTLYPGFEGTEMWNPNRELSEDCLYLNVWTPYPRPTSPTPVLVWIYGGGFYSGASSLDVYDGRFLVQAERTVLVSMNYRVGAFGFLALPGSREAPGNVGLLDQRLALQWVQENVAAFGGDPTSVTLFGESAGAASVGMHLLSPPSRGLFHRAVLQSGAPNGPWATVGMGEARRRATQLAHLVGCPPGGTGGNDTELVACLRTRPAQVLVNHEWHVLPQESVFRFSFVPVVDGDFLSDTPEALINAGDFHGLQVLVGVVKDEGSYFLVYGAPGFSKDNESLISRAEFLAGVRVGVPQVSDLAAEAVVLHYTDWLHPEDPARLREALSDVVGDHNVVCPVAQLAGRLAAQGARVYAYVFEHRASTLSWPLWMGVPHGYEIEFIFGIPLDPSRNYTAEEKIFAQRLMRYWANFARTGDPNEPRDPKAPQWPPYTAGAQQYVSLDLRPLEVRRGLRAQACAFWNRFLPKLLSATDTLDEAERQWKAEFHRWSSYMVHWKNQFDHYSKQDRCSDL
Aryl hydrocarbon receptor (Homo sapiens), sequence (P35869 whole entry, looked up): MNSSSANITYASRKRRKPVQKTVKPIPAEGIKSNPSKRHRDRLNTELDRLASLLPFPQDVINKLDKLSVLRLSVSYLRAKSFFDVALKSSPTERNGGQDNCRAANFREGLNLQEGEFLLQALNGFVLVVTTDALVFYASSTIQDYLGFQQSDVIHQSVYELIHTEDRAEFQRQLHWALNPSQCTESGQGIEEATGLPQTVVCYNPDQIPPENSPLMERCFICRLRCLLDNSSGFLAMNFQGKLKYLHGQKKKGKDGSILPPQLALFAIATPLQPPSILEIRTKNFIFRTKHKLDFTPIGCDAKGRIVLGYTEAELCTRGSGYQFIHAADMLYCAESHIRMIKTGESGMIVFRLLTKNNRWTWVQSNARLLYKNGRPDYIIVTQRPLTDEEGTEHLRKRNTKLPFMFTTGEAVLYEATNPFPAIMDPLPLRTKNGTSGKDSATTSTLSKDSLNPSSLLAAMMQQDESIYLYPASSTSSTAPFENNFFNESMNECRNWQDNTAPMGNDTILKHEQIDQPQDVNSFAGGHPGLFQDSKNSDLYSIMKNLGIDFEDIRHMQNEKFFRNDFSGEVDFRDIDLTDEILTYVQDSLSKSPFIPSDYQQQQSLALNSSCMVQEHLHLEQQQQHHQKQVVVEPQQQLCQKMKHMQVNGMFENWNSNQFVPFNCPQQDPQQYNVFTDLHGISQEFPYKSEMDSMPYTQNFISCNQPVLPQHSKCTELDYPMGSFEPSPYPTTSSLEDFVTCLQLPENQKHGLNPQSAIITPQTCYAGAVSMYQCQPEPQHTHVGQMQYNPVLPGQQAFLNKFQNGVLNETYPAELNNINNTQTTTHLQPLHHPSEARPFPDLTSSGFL
Aromatase (Homo sapiens), sequence (P11511 whole entry, looked up): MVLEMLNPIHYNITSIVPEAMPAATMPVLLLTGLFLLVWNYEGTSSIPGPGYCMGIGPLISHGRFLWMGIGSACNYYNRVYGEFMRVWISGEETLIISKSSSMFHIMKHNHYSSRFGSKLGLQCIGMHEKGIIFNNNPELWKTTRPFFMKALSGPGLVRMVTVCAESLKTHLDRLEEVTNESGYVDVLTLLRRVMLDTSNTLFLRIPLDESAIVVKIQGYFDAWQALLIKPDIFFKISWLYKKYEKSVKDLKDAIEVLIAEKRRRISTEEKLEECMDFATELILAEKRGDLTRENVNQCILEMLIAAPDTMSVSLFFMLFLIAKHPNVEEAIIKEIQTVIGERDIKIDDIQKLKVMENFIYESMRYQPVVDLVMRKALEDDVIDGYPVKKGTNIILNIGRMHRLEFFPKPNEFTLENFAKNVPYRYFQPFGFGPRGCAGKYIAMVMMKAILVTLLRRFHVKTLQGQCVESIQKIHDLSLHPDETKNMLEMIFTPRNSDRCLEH

COCCOC(=O)c1ccccc1C(=O)OCCOC
inactive: Potency (Aromatase (Homo sapiens)) | Potency [1] | Potency [2] | Potency [3] | Potency [4] | Potency [5] | Potency [6] | Potency [7]

ClC1=C(Cl)[C@]2(Cl)[C@@H]3[C@@H](Cl)[C@H]4O[C@H]4[C@@H]3C1(Cl)C2(Cl)Cl
inactive: Potency [1] | Potency [8] | activity change, positive = activation [9] -26.9% | Potency [10] | outcome [11] | outcome [12] | Potency [3] | outcome [13] | Potency [4] | Potency [5] | Potency [6] | Potency [7]
active: Potency [2] 68.6 µM

C=CC(=O)OCCCC
inactive: Potency (Aromatase (Homo sapiens)) | Potency [4] | Potency [5] | Potency [6] | Potency [7]

CC(C)(C)OCC1CO1 (centres undefined)
inactive: Potency (Aromatase (Homo sapiens)) | Potency [2] | Potency [4] | Potency [5] | Potency [6] | Potency [7]

CC(CCl)OC(C)CCl (centres undefined)
inactive: Potency (Aromatase (Homo sapiens)) | Potency [4] | Potency [5] | Potency [6] | Potency [7]

O=C(c1ccc(Cl)cc1)c1ccc(Cl)cc1
inactive: Potency [3] | Potency [4] | Potency [5] | Potency [6] | Potency [7]

Cc1ccccc1N=O
inactive: Potency [2] | Potency [3] | Potency [4] | Potency [5] | Potency [6] | Potency [7]

CCc1cccc(C)c1N
34.5 µM (active) and inactive: Potency [6]
inactive: Potency (Aromatase (Homo sapiens)) | Potency [1] | Potency [2] | Potency [8] | Potency [14] | activity change, positive = activation [9] 10.2% | Potency [4] | Potency [5] | Potency [7]

O=C(O)C(c1ccc(Cl)cc1)c1ccc(Cl)cc1
inactive: Potency (Aromatase (Homo sapiens)) | Potency [1] | Potency [3] | Potency [4] | Potency [5] | Potency [6] | Potency [7]

Nc1ccc2c3c(cccc13)-c1ccccc1-2
active: Potency [1] 21.9 µM
inactive: Potency (Aromatase (Homo sapiens)) | Potency [2] | Potency [4] | Potency [5] | Potency [6] | Potency [7]

COc1ccccc1[N+](=O)[O-]
inactive: Potency (Aromatase (Homo sapiens)) | Potency [1] | Potency [2] | Potency [8] | Potency [14] | activity change, positive = activation [9] 4.31% | Potency [3] | Potency [4] | Potency [5] | Potency [6] | Potency [7]

Nc1ccccc1[N+](=O)[O-]
inactive: Potency (Aromatase (Homo sapiens)) | Potency [1] | Potency [2] | Potency [3] | Potency [4] | Potency [5] | Potency [6] | Potency [7]

CC(CCl)OP(=O)(OC(C)CCl)OC(C)CCl (centres undefined)
inactive: Potency (Aromatase (Homo sapiens)) | Potency [1] | Potency [2] | activity change, positive = activation [9] -19.5% | Potency [4] | Potency [5] | Potency [6] | Potency [7]

Oc1c(Cl)ccc(Cl)c1Cl
inactive: Potency (Aromatase (Homo sapiens)) | Potency [1] | Potency [2] | Potency [8] | Potency [3] | Potency [4] | Potency [5] | Potency [6] | Potency [7]

Brc1ccccc1-c1ccccc1
inactive: Potency [2] | activity change, positive = activation [9] -1.58% | Potency [3] | Potency [4] | Potency [5] | Potency [6] | Potency [7]

c1ccncc1
inactive: Potency (Aromatase (Homo sapiens)) | Potency [1] | Potency [3] | outcome [4] | outcome [5] | outcome [6] | outcome [7]

c1cc(OCC2CO2)cc(OCC2CO2)c1 (centres undefined)
inactive: Potency [1] | Potency [2] | Potency [4] | Potency [5] | Potency [6] | Potency [7]
active: Potency (Aromatase (Homo sapiens)) 38.3 µM

O=[N+]([O-])c1cc(C(F)(F)F)ccc1Cl
inactive: Potency (Aromatase (Homo sapiens)) | Potency [8] | activity change, positive = activation [9] -5.28% | Potency [4] | Potency [5] | Potency [6] | Potency [7]

O=[N+]([O-])c1ccc2ncccc2c1
inactive: Potency [2] | Potency [4] | Potency [5] | Potency [6] | Potency [7]

Fc1c(F)c(F)c(Br)c(F)c1F
inactive: Potency (Aromatase (Homo sapiens)) | Potency [1] | Potency [2] | Potency [3] | Potency [4] | Potency [5] | Potency [7]

C=CCOC(=O)c1ccccc1C(=O)OCC=C
inactive: Potency (Aromatase (Homo sapiens)) | Potency [1] | Potency [2] | Potency [14] | Potency [4] | Potency [5] | Potency [6] | Potency [7]

Cc1cccc(C)c1[N+](=O)[O-]
inactive: Potency (Aromatase (Homo sapiens)) | Potency [2] | Potency [14] | Potency [3] | Potency [4] | Potency [5] | Potency [6] | Potency [7]

Brc1ccc(-c2ccccc2)cc1
inactive: Potency (Aromatase (Homo sapiens)) | Potency [2] | Potency [4] | Potency [5] | Potency [6] | Potency [7]

CC(C)=O
inactive: Potency (Aromatase (Homo sapiens)) | Potency [2] | Potency [4] | Potency [5] | Potency [6] | Potency [7]

OCC(CBr)(CBr)CBr
inactive: Potency (Aromatase (Homo sapiens)) | Potency [2] | Potency [14] | Potency [3] | Potency [4] | Potency [5] | Potency [6] | Potency [7]

Nc1ccc(Cl)cc1Cl
inactive: Potency [2] | Potency [8] | Potency [14] | activity change, positive = activation [9] -4.05% | Potency [3] | Potency [4] | Potency [5] | Potency [6] | Potency [7]

Cc1ccc(N)c([N+](=O)[O-])c1
inactive: Potency (Aromatase (Homo sapiens)) | Potency [1] | Potency [2] | Potency [4] | Potency [5] | Potency [6] | Potency [7]

C[C@@]12C(=O)OC(=O)[C@]1(C)C1CCC2O1
inactive: Potency [1] | Potency [4] | Potency [5] | Potency [6] | Potency [7]
active: Potency (Aromatase (Homo sapiens)) 3.59 µM | Potency [2] 5.31 µM | Potency [14] 22 µM | Potency [3] 0.376 µM

— PubChem BioAssay (Tox21)
